Measured values published in PubChem BioAssay AID1159580 (chemical genetic matrix, 2015).
The campaign covered roughly 5,500 compounds. About 2,000 (36%) were called active. Roughly 18% stayed inconclusive and do not appear here. Rule as the data show it: active = normalized growth mostly below about 0.91 (no sharp cut-off); inconclusive = no clear call, values can overlap the other calls; inactive = mostly above about 0.92. Some of the results follow.

Assay: chemical genetic growth profiling, strain panel (AID 1159580);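 also: tested at 20 µM; growth read once vehicle control cultures reached saturation at 30 °C; 1 = growth at the plate median or of vehicle wells; lower values mean less growth of the strain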
Details: growth OD

Measured: normalized growth

CO[C@]12C[C@@H](COC(=O)c3cncc(Br)c3)CN(C)[C@@H]1Cc1cn(C)c3cccc2c13
active: S. cerevisiae deletion strains, locus YLR039C, strain RIC1, stronger effect = lower value 1.34 [resistant] | S. cerevisiae deletion strains, locus YLR262C, strain YPT6, stronger effect = lower value 1.45 [resistant]
inactive: S. cerevisiae deletion strains, locus YJR075W, strain HOC1, stronger effect = lower value 0.994 | S. cerevisiae deletion strains, locus YKL009W, strain mrt4, stronger effect = lower value 0.968 | S. cerevisiae deletion strains, locus YKL068W, stronger effect = lower value 0.997 | S. cerevisiae deletion strains, locus YKL085W, strain MDH1 (second series), stronger effect = lower value 0.995 | S. cerevisiae deletion strains, locus YKL085W, strain MDH1, stronger effect = lower value 0.995 | S. cerevisiae deletion strains, locus YKL160W, strain elf1, stronger effect = lower value 0.984 | S. cerevisiae deletion strains, locus YKL190W, strain CNB1, stronger effect = lower value 0.999 | S. cerevisiae deletion strains, locus YKR001C, strain vps1, stronger effect = lower value 1.02 | S. cerevisiae deletion strains, locus YKR026C, strain gcn3, stronger effect = lower value 1.03 | S. cerevisiae deletion strains, locus YKR091W, strain srl3, stronger effect = lower value 0.981 | S. cerevisiae deletion strains, locus YLL001W, strain dnm1, stronger effect = lower value 0.965 | S. cerevisiae deletion strains, locus YLL026W, stronger effect = lower value 0.989 | S. cerevisiae deletion strains, locus YLL041C, strain sdh2, stronger effect = lower value 0.998 | S. cerevisiae deletion strains, locus YLR027C, strain aat2, stronger effect = lower value 0.964 | S. cerevisiae deletion strains, locus YLR058C, strain SHM2, stronger effect = lower value 1 | S. cerevisiae deletion strains, locus YLR102C, strain apc9, stronger effect = lower value 1.01 | S. cerevisiae deletion strains, locus YLR113W, strain HOG1, stronger effect = lower value 0.954 | S. cerevisiae deletion strains, locus YLR221C, strain rsa3, stronger effect = lower value 0.973 | S. cerevisiae deletion strains, locus YLR258W, strain gsy2, stronger effect = lower value 0.997 | S. cerevisiae deletion strains, locus YLR262C, strain YPT6 (second series), stronger effect = lower value 1.07 | S. cerevisiae deletion strains, locus YLR268W, strain sec22, stronger effect = lower value 1.01 | S. cerevisiae deletion strains, locus YLR320W, strain mms22, stronger effect = lower value 0.983 | S. cerevisiae deletion strains, locus YLR330W, strain CHS5, stronger effect = lower value 1.01 | S. cerevisiae deletion strains, locus YLR342W, strain FKS1 (second series), stronger effect = lower value 0.968 | S. cerevisiae deletion strains, locus YLR342W, strain FKS1, stronger effect = lower value 0.975 | S. cerevisiae deletion strains, locus YLR357W, strain rsc2, stronger effect = lower value 0.969 | S. cerevisiae deletion strains, locus YLR370C, strain arc18, stronger effect = lower value 0.985 | S. cerevisiae deletion strains, locus YLR371W, strain rom2, stronger effect = lower value 1.01 | S. cerevisiae deletion strains, locus YLR384C, strain iki3, stronger effect = lower value 0.991 | S. cerevisiae deletion strains, locus YLR418C, strain cdc73, stronger effect = lower value 1.03 | S. cerevisiae deletion strains, locus YML016C, strain PPZ1, stronger effect = lower value 1.01 | S. cerevisiae deletion strains, locus YML032C, strain rad52, stronger effect = lower value 1.01 | S. cerevisiae deletion strains, locus YML120C, strain ndi1, stronger effect = lower value 0.993 | S. cerevisiae deletion strains, locus YML124C, strain tub3, stronger effect = lower value 1.01 | S. cerevisiae deletion strains, locus YMR058W, strain fet3, stronger effect = lower value 0.992 | S. cerevisiae deletion strains, locus YMR078C, strain ctf18, stronger effect = lower value 1 | S. cerevisiae deletion strains, locus YMR125W, strain sto1, stronger effect = lower value 0.977 | S. cerevisiae deletion strains, locus YMR129W, stronger effect = lower value 0.977 | S. cerevisiae deletion strains, locus YMR205C, strain PFK2, stronger effect = lower value 0.977 | S. cerevisiae deletion strains, locus YMR223W, strain ubp8, stronger effect = lower value 0.984 | S. cerevisiae deletion strains, locus YMR231W, strain pep5, stronger effect = lower value 0.997 | S. cerevisiae deletion strains, locus YMR263W, strain SAP30, stronger effect = lower value 0.997 | S. cerevisiae deletion strains, locus YMR307W, strain GAS1, stronger effect = lower value 1.08 | S. cerevisiae deletion strains, locus YNL067W, strain RPL9B, stronger effect = lower value 0.985 | S. cerevisiae deletion strains, locus YNL071W, strain lat1, stronger effect = lower value 0.944 | S. cerevisiae deletion strains, locus YNL128W, strain TEP1, stronger effect = lower value 1.01 | S. cerevisiae deletion strains, locus YNL153C, strain GIM3, stronger effect = lower value 0.99 | S. cerevisiae deletion strains, locus YNL183C, strain NPR1, stronger effect = lower value 0.912 | S. cerevisiae deletion strains, locus YNL209W, strain ssb2, stronger effect = lower value 0.996 | S. cerevisiae deletion strains, locus YNL233W, strain BNI4, stronger effect = lower value 0.997 | S. cerevisiae deletion strains, locus YNL248C, strain rpa49, stronger effect = lower value 0.934 | S. cerevisiae deletion strains, locus YNL250W, strain rad50, stronger effect = lower value 1 | S. cerevisiae deletion strains, locus YNL271C, strain bni1, stronger effect = lower value 1.01 | S. cerevisiae deletion strains, locus YNL298W, strain CLA4, stronger effect = lower value 1.01 | S. cerevisiae deletion strains, locus YNL307C, strain MCK1, stronger effect = lower value 0.975 | S. cerevisiae deletion strains, locus YNL322C, strain KRE1 (second series), stronger effect = lower value 0.985 | S. cerevisiae deletion strains, locus YNL322C, strain KRE1, stronger effect = lower value 1 | S. cerevisiae deletion strains, locus YNR049C, strain mso1, stronger effect = lower value 0.993 | S. cerevisiae deletion strains, locus YNR052C, strain pop2, stronger effect = lower value 1 | S. cerevisiae deletion strains, locus YOL006C, strain TOP1, stronger effect = lower value 1.06 | S. cerevisiae deletion strains, locus YOL012C, strain htz1 1.03 | S. cerevisiae deletion strains, locus YOL147C, strain pex11, stronger effect = lower value 1.01 | S. cerevisiae deletion strains, locus YOR001W, strain rrp6, stronger effect = lower value 0.972 | S. cerevisiae deletion strains, locus YOR061W, strain CKA2, stronger effect = lower value 1 | S. cerevisiae deletion strains, locus YOR069W, strain VPS5, stronger effect = lower value 1 | S. cerevisiae deletion strains, locus YOR070C, strain gyp1, stronger effect = lower value 0.994 | S. cerevisiae deletion strains, locus YOR080W, strain dia2, stronger effect = lower value 0.983 | S. cerevisiae deletion strains, locus YOR083W, strain WHI5, stronger effect = lower value 0.978 | S. cerevisiae deletion strains, locus YOR106W, strain vam3, stronger effect = lower value 0.968 | S. cerevisiae deletion strains, locus YOR136W, strain idh2, stronger effect = lower value 0.992 | S. cerevisiae deletion strains, locus YOR144C, strain elg1, stronger effect = lower value 1.01 | S. cerevisiae deletion strains, locus YOR184W, strain ser1, stronger effect = lower value 0.988 | S. cerevisiae deletion strains, locus YOR231W, strain MKK1, stronger effect = lower value 0.983 | S. cerevisiae deletion strains, locus YOR265W, strain rbl2, stronger effect = lower value 0.987 | S. cerevisiae deletion strains, locus YOR270C, strain vph1, stronger effect = lower value 1.01 | S. cerevisiae deletion strains, locus YOR290C, strain snf2, stronger effect = lower value 0.982 | S. cerevisiae deletion strains, locus YOR316C, strain cot1, stronger effect = lower value 1 | S. cerevisiae deletion strains, locus YPL051W, strain arl3, stronger effect = lower value 0.97 | S. cerevisiae deletion strains, locus YPL055C, strain LGE1, stronger effect = lower value 0.977 | S. cerevisiae deletion strains, locus YPL078C, strain atp4, stronger effect = lower value 0.975 | S. cerevisiae deletion strains, locus YPL106C, strain sse1, stronger effect = lower value 1.01 | S. cerevisiae deletion strains, locus YPL240C, strain hsp82, stronger effect = lower value 1.02 | S. cerevisiae deletion strains, locus YPL241C, strain CIN2, stronger effect = lower value 0.999 | S. cerevisiae deletion strains, locus YPL256C, strain CLN2, stronger effect = lower value 0.972 | S. cerevisiae deletion strains, locus YPR119W, strain clb2, stronger effect = lower value 1.01 | S. cerevisiae deletion strains, locus YPR141C, strain kar3, stronger effect = lower value 1.01 | S. cerevisiae deletion strains, locus YPR163C, strain tif3, stronger effect = lower value 1.02 | S. cerevisiae deletion strains, locus YPR167C, strain met16, stronger effect = lower value 1.01 | S. cerevisiae deletion strains, strain wtn01, stronger effect = lower value 1.02 | S. cerevisiae strains, strain wild type, stronger effect = lower value 0.993
